Screening data: PubChem BioAssay, National Center for Advancing Translational Sciences (NCATS)
This is a sample that favours compounds with a hit; in the whole collection about 10% have one here.
BAZ2B inh = inhibitors of human BAZ2B bromodomain; Q9UIF8; AID 504333; AlphaScreen BAZ2B-H3K14Ac peptide displacement; Potency, µM (highest dose often 114 µM), without a hit: at the highest dose activity change, negative = inhibition, hits mostly inhibitors; 4.4% of 360,000 active; also: % is scaled to controls: 0 for no effect and ±100 for the full control effect; nearly all actives have a fitted effect of over 60% in size
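Inhibition is scored as reduced AlphaScreen emission. The BAZ2B/b-H3(5-23)K14Ac complex (50 nM each) in PBS pH 7.4, 0.01% Tween-20 meets compound (up to 110 uM) for 30 min at RT before bead addition.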
GLS inhibitor = blocks human kidney-isoform glutaminase activity; O94925; GLS enzymatic activity, qHTS titration; Potency, µM (doses to about 45.5 µM), for the others: at the top dose activity change, negative = inhibition, hits mostly inhibitors; 0.21% of 410,000 active; also: % is scaled to controls: 0 for no effect and ±100 for the full control effect
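Coupled fluorescence readout: glutamate oxidase/HRP/Amplex Red detect glutamate formed by hKGA from L-glutamine (1 mM solution added). Buffer 45 mM KH2PO4 pH 8.2, 0.02% Tween-20; reads at t0 and 30 min RT.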
G9a inh = blocks human histone lysine methyltransferase G9a | Q96KQ7 | G9a H3K9 monomethylation, AlphaScreen, 2 h | Potency, µM (titrated, usually from 102 µM), without a hit: at the highest dose activity, negative = inhibition, most hits filed as inhibitors | 8.8% of 350,000 active | AID 504332; also: % is scaled to controls: 0 for no effect and ±100 for the full control effect; nearly all actives have a fitted effect of over 75% in size
Target sequence (Q96KQ7 913-1193 limits assumed): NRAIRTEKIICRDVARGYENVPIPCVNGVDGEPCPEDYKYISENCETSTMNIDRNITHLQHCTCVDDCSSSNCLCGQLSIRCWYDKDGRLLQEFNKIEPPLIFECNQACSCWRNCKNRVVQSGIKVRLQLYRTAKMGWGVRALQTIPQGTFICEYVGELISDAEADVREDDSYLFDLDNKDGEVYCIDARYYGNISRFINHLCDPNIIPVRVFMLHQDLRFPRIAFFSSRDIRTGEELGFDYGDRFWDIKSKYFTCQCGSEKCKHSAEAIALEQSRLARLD
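G9a (20 nM) was preincubated 15 min with compound, then reacted 2 h at room temperature with 500 nM biotin-H3K9 peptide and 20 µM SAM. Monomethyl-H3K9 detected by AlphaScreen using anti-H3K9me1 antibody.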
JMJD2A Tudor = JMJD2A Tudor domain (human) inhibition; AlphaScreen JMJD2A-Tudor / H3K4me3 peptide binding; 4.4% of 390,000 active; O75164; Potency, µM (top dose mostly 114 µM), for inactives: at the top dose activity change, negative = inhibition, most hits filed as inhibitors; also: % is scaled to controls: 0 for no effect and ±100 for the full control effect; nearly all actives have a fitted effect of over 50% in size
HP1b chromo inh = HP1-beta chromodomain-methylated histone interaction inhibition; 0.56% of 390,000 active; P83916; AlphaScreen HP1-beta / biotin-H3K9me3 peptide binding; Potency, µM (top dose mostly 114 µM), for the others: top-dose activity change, negative = inhibition, most hits filed as inhibitors; also: nearly all actives have a fitted effect of over 70% in size
Target sequence (P83916 whole entry, looked up): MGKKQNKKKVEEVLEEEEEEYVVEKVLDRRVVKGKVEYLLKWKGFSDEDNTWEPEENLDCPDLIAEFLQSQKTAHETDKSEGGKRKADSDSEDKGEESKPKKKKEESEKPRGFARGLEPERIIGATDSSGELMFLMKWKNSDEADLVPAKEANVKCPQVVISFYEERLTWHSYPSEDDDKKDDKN
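AlphaScreen: HP1-beta (50 nM) preformed 30 min with biotin-H3(1-18)K9me3 peptide (50 nM) in PBS pH 7.4, 0.01% Tween-20. Compound added for 30 min at RT, then streptavidin donor/nickel chelate acceptor beads (10 ug/mL) for 30 min.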
An asterisk follows results filed as active; ? = inconclusive; nt = no result shown; [ ] = another dose, or the depositor's remark. Calls follow the shape of the dose curve; as a rule, active = well fitted curve in the direction sought with a large enough effect; inconclusive = small, poorly fitted or top-dose-only effect, or another doubt; inactive = no such curve, though single readings can be large; an effect the other way counts as inactive or inconclusive. Potency is read from the fitted curve at half-maximal effect.

SMILES | BAZ2B inh | GLS inhibitor | G9a inh | JMJD2A Tudor | HP1b chromo inh
c1ccc(-c2nc(CSc3nnnn3-c3ccccc3)cs2)cc1 | -0.7% | 3.4% | -3.7% | 41.9% | 84.4%
O=C(Nc1nnc([C@@H]2C[C@H](O)[C@@H](CO)O2)s1)c1ccc(Oc2ccccc2)cc1 | nt | 6.5% | nt | nt | nt
Cn1cc(CN2CCC(n3nccc3NC(=O)Cc3ccccc3)CC2)cn1 | -7.5% | -5.7% | 6.9% | 4.4% | 27.2%
COc1cc(OC)nc(NC(=O)CS(=O)(=O)c2ccccc2)n1 | 0.3% | 4.8% | 0.4%[59 µM] | -14.4% | 11.4%
Cc1ccc(CNC(=O)CNC(=S)N(Cc2ccccc2)Cc2cccnc2)cc1 | -12.0% | -1.3% | -47.5% | -25.5% | 22.0%
Cc1cc(CNC(=O)CC2C(=O)NCCN2Cc2ccccc2)nn1C (centres undefined) | -2.3% | 1.9% | 44.7µM* | -9.7% | 51.4%
Cc1cc(C)cc(-n2c(C)cc(C(=S)N3CCOCC3)c2C)c1 | 44.7µM* | 21.4% | 4.47µM* | 56.2µM* | ?
Cc1c(O)c(=O)c2ccccc2n1C | -9.1% | 26.3% | 44.7µM* | 22.4µM* | 29.8%
COc1ccc(CCNC(=O)C/C(C)=N/NC(=O)c2cnccn2)cc1 | ? | 0.2% | nt | -8.8% | 42.5%
O=C(O)c1cc(-c2ccccc2)n(-c2ccccc2C(=O)O)n1 | 12.4% | 15.0% | ? | 28.2µM* | -3.8%
CCc1ccccc1S(=O)(=O)Cc1ccc(C(=O)NCCc2ccc(C)cc2)o1 | -1.9% | -3.4% | 3.3%[59 µM] | 20µM* | 48.7%
COc1cc(Br)c(C2CC(=O)Nc3cc4c(cc32)OCCO4)cc1OC (centres undefined) | ? | 8.5% | ? | ? | -9.4%
COc1ccc(C2=C/C(=C\c3ccccc3OC(C)=O)C(=O)O2)cc1 | -4.2% | -3.0% | nt | 18.4% | 27.4%
c1ccc(CCc2nn3c(C4COc5ccccc5O4)nnc3s2)cc1 (centres undefined) | 9.2% | ? | 3.55µM* | ? | ?
CCc1cc(C(=O)Nc2cc(S(=O)(=O)N(CC)CC)ccc2N2CCOCC2)sc1C | 4.5% | 3.3% | 39.8µM* | -17.1% | 12.9%
Cc1cc(C)cc(NC(=O)COc2coc(CN3CCc4ccccc43)cc2=O)c1 | ? | 1.4% | 50.1µM* | -31.0% | 22.3%
COc1cc(S(=O)(=O)NCc2ccccn2)ccc1Cl | -1.9% | ? | 25.4%[59 µM] | 31.6µM* | 1.3%
CCSc1ncc(Cl)c(C(=O)Nc2ccc(S(=O)(=O)N(C)c3ccccc3)cc2)n1 | -15.7% | -2.8% | -20.6%[59 µM] | -28.1% | 18.2%
O=C(N/N=C/c1ccccc1)C(=O)N/N=C/c1ccccc1 | -2.3% | -1.6% | -48.9% | -13.7% | 58.1%
O=C(c1ccco1)N(Cc1ccc([N+](=O)[O-])cc1)c1ccc(Br)cc1 | ? | 4.1% | 24.8%[0.501 µM] | -33.1%[57.1 µM] | -20.2%
CCN(CC)S(=O)(=O)c1cccc(C(=O)NCC2CCCO2)c1 (centres undefined) | ? | -7.2% | 5.9% | -8.1% | 27.0%
COc1cccc(-c2csc(N3CCN(C(=S)Nc4ccccc4OC)CC3)n2)c1 | -24.3% | -1.7% | ? | -35.4% | -15.3%
Cc1nc(SCC(=O)NC(=O)NC2CCCCC2)nc(C)c1C | 10.6% | -9.9% | 14.1µM* | -26.1% | 37.9%
CO/N=C/c1ccc(N2CCN(C(=O)c3cccc(C(F)(F)F)c3)CC2)c([N+](=O)[O-])c1 | ? | -17.1% | ? | ? | -28.8%
S=c1[nH]cnc2scc(-c3ccc(Cl)cc3)c12 | -1.4% | ? | 44.7µM* | -28.8% | ?
SMILES | BAZ2B inh | GLS inhibitor | G9a inh | JMJD2A Tudor | HP1b chromo inh
c1ccc2[nH]c(CN3CCOCC3)nc2c1 | -28.3% | -13.2% | 14.5%[59 µM] | -13.3% | 12.7%
CC(NS(=O)(=O)c1ccc(Br)cc1)C(=O)Nc1nc2ccccc2[nH]1 (centres undefined) | 6.4% | 0.0% | 20.7%[59 µM] | 2.6% | 18.7%[57 µM]
CCn1ccc2cc(OC)ccc2c1=S | -0.8% | 21.3% | nt | -27.3% | 6.6%
C/C(=N\NC(=O)c1ccccc1C)c1cccc([N+](=O)[O-])c1 | -18.2% | -0.3% | -1.1%[59 µM] | -6.8% | 9.0%
COc1ccccc1N1CCN(Cc2ccco2)CC1 | ? | 17.4% | ? | 3.16µM* | -54.4%
COc1ccc(C(=O)N2CCCC(C(=O)O)C2)c2ccccc12 (centres undefined) | -6.4% | -4.9% | 44.7µM* | 1.4% | 22.8%
Clc1ccc(/C=N/N2CCN(Cc3ccccc3)CC2)cc1 | 44.7µM* | -1.9% | 50.1µM* | 56.2µM* | ?
CCOc1ccc(N2CC(C(=O)Nc3nnc(SCCOC)s3)CC2=O)cc1 (centres undefined) | -1.0% | 0.3% | 70.8µM* | -16.1% | 0.8%
CCSC1=NC(C)(C)C=C(/C=C/c2ccc(Cl)cc2Cl)N1 | -6.6% | -2.0% | 50.1µM* | -28.9% | -16.7%
O=C(Cc1ccccc1)NC(c1ccco1)c1c(O)ccc2ccccc12 (centres undefined) | ? | 19.8% | 50.1µM* | ? | -3.0%
CCCCCC1CC(CC(=O)Nc2ccc([N+](=O)[O-])cc2)OC1=O (centres undefined) | -15.3% | -0.2% | 14.0%[12.7 µM] | -6.2% | 17.0%
S=c1[nH]nc(COc2ccccc2)n1-c1ccc(Cl)cc1 | nt | 2.5% | nt | -28.8% | 22.2%
Cn1c(SCC(=O)c2cc3ccccc3o2)nnc1-c1ccccc1 | -7.9% | -0.1% | 11.2µM* | ? | 2.6%
CCOC(=O)c1cccc(NC(=O)c2cn(-c3cccc(OC)c3)c(=O)c3ccccc23)c1 | 1.2% | 0.6% | 10µM* | 7.6% | 19.9%
